D2 antagonist = D2 dopamine receptor (human) antagonism. inhibition, % at 10 µM. P14416. 340,000 tested, 2% active. HEK293 TREx D2 cells, calcium flux, dopamine EC80. AID 485344; in the data active = inhibition above about 30%; inactive = below that, where a call was filed
Target sequence (P14416 whole entry, looked up): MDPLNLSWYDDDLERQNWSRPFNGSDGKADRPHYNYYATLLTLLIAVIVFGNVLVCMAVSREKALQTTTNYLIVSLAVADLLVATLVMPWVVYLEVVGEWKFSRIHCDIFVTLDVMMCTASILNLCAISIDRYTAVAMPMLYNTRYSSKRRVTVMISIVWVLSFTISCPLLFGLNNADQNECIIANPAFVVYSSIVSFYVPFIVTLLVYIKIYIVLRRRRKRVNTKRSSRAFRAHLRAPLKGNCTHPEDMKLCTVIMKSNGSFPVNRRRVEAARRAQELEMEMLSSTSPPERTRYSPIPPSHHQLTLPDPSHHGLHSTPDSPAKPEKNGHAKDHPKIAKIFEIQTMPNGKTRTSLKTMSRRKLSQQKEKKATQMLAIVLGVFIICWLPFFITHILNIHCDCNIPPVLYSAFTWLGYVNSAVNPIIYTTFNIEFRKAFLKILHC
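Overnight-induced (tetracycline, 30 C) HEK293 T-REx cells carrying force-coupled D2 receive a no-wash calcium dye, then compound, then EC80 dopamine at 180 s; signals are read kinetically throughout.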
D2 ag-1 = human D2 receptor agonism in beta-arrestin assay | P14416 | 360,000 tested, 0.084% active | activation, % (concentration not given with the values) | AID 624465 | DiscoveRx PathHunter D2 beta-arrestin, luminescence, 90 min; 100% = 57 uM dopamine signal; in the data active = activation above about 40%; inconclusive = between about 15% and that limit
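DiscoveRx PathHunter D2 beta-arrestin cells (2,100/well) attached overnight, then compound-stimulated 90 min at 37 C in HBSS/10 mM HEPES/0.1% Tween-20 buffer; beta-galactosidase complementation read by luminescence after 1 h at ambient temperature. Dopamine 57 uM final (EC100) as control.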
D2 ag-2 = agonists of human D2 dopamine receptor; 340,000 tested, 0.53% active; HEK293 T-REx D2 cells, calcium flux agonist mode; AID 485358; activation, % at 2 µM; P14416;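 active = activation over 3 SD above normal in the single-dose calcium agonist read, cut at about 30% in these data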
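Calcium-flux readout, 1 cycle/sec over 180 s following compound pin transfer, in inducible HEK293 Trex D2 cells (force-coupled); dopamine controls included. Positive calcium responses during this window marked compounds as potential agonists.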
D2 PAM-1 = human D2 receptor positive allosteric modulation | P14416 | potentiation, % (test concentration not listed) | 360,000 tested, 0.23% active | AID 624464 | DiscoveRx D2 beta-arrestin cells, luminescence, 90 min; 100% = 57 uM dopamine signal; in the data active = potentiation above about 50%; inconclusive = mostly about 30% to 49%
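D2 cells co-treated with compound plus 50 nM dopamine (EC20) for 90 min at 37 deg C to detect potentiation. Beta-arrestin recruitment was read as enzyme-fragment luminescence after 1 h at ambient temperature. Full response was set by 57 uM dopamine.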
D2 PAM-2 = positive allosteric modulators of human D2 dopamine receptor; HEK293 T-REx D2, calcium flux, EC20 dopamine potentiation; potentiation, % at 10 µM; P14416; 340,000 tested, 0.34% active;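 active = potentiation over 3 SD above the plate norm, cut at about 30% in these data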
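Tetracycline-induced Hek293 Trex D2 cells, force-coupled to calcium, loaded with no-wash calcium dye. Compound added with 180 s kinetic read for agonism, then EC20 dopamine and a further 180 s read for potentiation.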
Numbers stand for hits; . = inactive; ? = inconclusive; / = no result shown. Shown are actives, neighbours in structure and some others; about 2.4% of the full set was active somewhere.

SMILES	D2 antagonist	D2 ag-1	D2 ag-2	D2 PAM-1	D2 PAM-2
CC(C)c1ccc(NC(=O)CN2C(=O)CN=C(c3ccccc3)c3ccccc32)cc1	/	/	.	/	.
CCCN1CCC[C@@H]2Cc3nc(N)ncc3C[C@H]21	/	126	/	117	/
CCc1ccccc1NC(=O)c1cccn(Cc2ccccc2F)c1=O	/	/	.	/	.
COc1ccc2c(CCN)c[nH]c2c1	.	.	.	.	.
CCOc1ccc(C2C(C#N)=C(N)Oc3c2c(=O)oc2ccccc32)cc1 (configuration not stated)	31	.	.	.	.
O=C1c2ccccc2C(=O)N1Cc1nc2ccccc2c(=O)n1-c1ccccn1	31	.	.	.	.
N#CC(C#N)=Cc1ccc(O)c(O)c1	.	.	.	.	.
Cc1ccc(S(=O)(=O)N2Cc3cc(N4CCOCC4)ccc3-n3nncc3C2)cc1	/	.	/	.	/
O=C(c1ccc(CS(=O)(=O)c2ccccc2)o1)N1CCC2(CC1)OCCO2	.	.	.	.	.
N#CC1=C(N)Oc2c(c(=O)oc3ccccc23)C1c1ccncc1 (configuration not stated)	.	.	.	.	.
Cc1ccc(-n2c(/C=C/c3cccc4ccccc34)nc3ccccc3c2=O)cc1	/	/	.	/	.
Oc1cc2c(cc1CN1CCN(c3ccc(F)cc3)CC1)OCO2	58	.	.	.	.
Cc1ccc(C)c(CN2C(=O)c3ccccc3Sc3ccc(C(=O)N4CCC5(CC4)OCCO5)cc32)c1	/	/	.	/	.
CC(=NCCC1=CCCCC1)c1c(O)n(-c2ccccc2)c(=O)[nH]c1=O	31	.	.	.	.
Oc1ccc(Cl)cc1CN1CCN(Cc2ccccc2)CC1	32	.	.	.	.
CCCCN(Cc1ccccc1)C1CCN(CCc2ccccc2)CC1	56	.	.	.	.
C[n+]1c(-c2ccccc2)c2cc(N)ccc2c2ccc(N)cc21	.	.	.	.	.
O=C(CCCN1CCC(n2c(=O)[nH]c3ccccc32)CC1)c1ccc(F)cc1	77	.	.	.	.
Cc1ccc(-n2c(/C=C/c3ccc(Br)s3)nc3ccccc3c2=O)cc1C	/	/	.	/	.
CC1(C)OC(c2ccccc2)=C/C(=C/C=C2C(=O)NC(=S)NC2=O)O1	63	.	.	.	.
Oc1cc2c(cc1CN1CCN(c3ccccc3)CC1)CCC2	73	.	.	.	.
CC1CCN(CC#CCOc2ccc(Cl)cc2)CC1	86	.	.	.	.
O=C(Nc1ccc(Br)cc1C(=O)c1ccccc1Cl)c1ccccc1F	/	/	/	/	.
O=C(Nc1ccc(OC(F)(F)F)cc1)c1cccn(Cc2ccccc2Cl)c1=O	/	/	.	/	.
O=C1NC(=S)NC(=O)C1=Cc1cccc2cc3ccccc3cc12	.	.	.	.	.
SMILES	D2 antagonist	D2 ag-1	D2 ag-2	D2 PAM-1	D2 PAM-2
CS(=O)(=O)Nc1ccc(Cc2noc(-c3ccc4[nH]cc(CCN)c4c3)n2)cc1	40	/	.	/	.
COc1cccc(-n2c(/C=C/c3cccc(C)c3)nc3ccccc3c2=O)c1	/	/	.	/	.
CN1CCC(OC(=O)C2c3ccccc3Oc3ccccc32)CC1	33	.	.	.	.
Cc1ccc(-n2c(/C=C/c3cccs3)nc3ccccc3c2=O)cc1C	/	/	/	/	.
COc1cc(OC)c(OC)cc1CN1CCN(C(=O)COc2ccc3ccccc3c2)CC1	.	.	.	.	.
Cc1cccc(CN2CCN(c3ccc(Cl)cc3)CC2)c1	34	.	.	.	.
CCN(CC)C(=O)c1ccc(NC(=O)CCn2nc(-c3ccc(C)cc3)c3ccccc3c2=O)cc1	/	/	/	/	.
COCc1ccc(CN2CCCC(C(=O)c3sccc3C)C2)o1 (configuration not stated)	38	.	.	.	.
Fc1cccc(F)c1CN1CCN(c2ccc(Cl)cc2)CC1	.	.	.	.	.
Cn1cc(C(=O)OCC(=O)NC2CCCCC2)c2ccccc21	39	.	.	.	.
CNc1cc(N2CCNCC2)ccc1[N+](=O)[O-]	.	.	.	.	.
Oc1cc2c(cc1O)[C@H]1c3ccccc3CN[C@@H]1CC2	92	/	84	/	.
COc1cccc(/C=C/c2nc3ccccc3c(=O)n2-c2ccc(Cl)cc2)c1OC	/	/	.	/	.
CCC(C(=O)Nc1ccccc1F)N1C(=O)CN=C(c2ccccc2)c2ccccc21 (configuration not stated)	/	/	.	/	.
CN1CCc2cc(O)cc3c2[C@H]1Cc1ccc(O)c(O)c1-3	/	106	/	101	/
CC(C)[C@@]1(NC(=O)[C@@H]2C=C3c4cccc5[nH]cc(c45)C[C@H]3N(C)C2)O[C@@]2(O)[C@@H]3CCCN3C(=O)[C@H](Cc3ccccc3)N2C1=O	80	/	64	/	.
OC(CNCCc1c[nH]c2ccccc12)C(F)(F)F (configuration not stated)	.	.	.	.	.
CCc1ccc(OCC(=O)N2CCN(CCc3ccncc3)CC2)cc1	/	/	/	/	.
O=C1NC(=O)N(c2ccccc2F)C(=O)/C1=C/c1ccc(Sc2nc3ccccc3[nH]2)o1	44	.	.	.	.
CCCC1=Nc2cc(C(=O)NC3CCC(C)CC3)ccc2Sc2ccccc21 (configuration not stated)	/	/	/	/	.
COC(=O)C(O)(c1ccc(NC(=S)NC(=O)c2ccc(Cl)cc2Cl)cc1)C(F)(F)F (configuration not stated)	.	.	.	.	32
Cc1cc(O)c(CN2CCN(c3ccccc3)CC2)cc1C	49	.	.	.	.
O=[N+]([O-])c1ccc(N2CCNCC2)cc1NCc1ccco1	61	.	.	.	.
CCCCn1nnnc1C(CCSC)N1CCC2(CC1)C(=O)NCN2c1ccccc1 (configuration not stated)	/	.	/	.	/
Cc1cc(C)cc(OCC(=O)Nc2ccc(Cl)cc2C(=O)c2ccccc2)c1	/	/	.	/	.
SMILES	D2 antagonist	D2 ag-1	D2 ag-2	D2 PAM-1	D2 PAM-2
COC(=O)C1=C(c2ccc(OC(F)(F)F)cc2)C[C@@H]2CC[C@H]1N2C(=O)NCC1CC1	.	.	.	.	.
CCCc1ccc(OCC(=O)Nc2ccc(Cl)cc2C(=O)c2ccccc2)cc1	/	/	.	/	.
CC/C(=N\Nc1cccc2ccccc12)c1c(O)[nH]c(=O)[nH]c1=O	.	?	.	55	.
Cc1ccsc1C(=O)C1CCCN(Cc2cnc(N3CCCC3)s2)C1 (configuration not stated)	39	.	.	.	.
CC1=C(O)C(=O)C=C2C1=CC=C1C2(C)CCC2(C)C3CC(C)(C(=O)O)CCC3(C)CCC12C (configuration not stated)	/	.	/	.	/
Cc1[nH]c2ccccc2c1CCCNC1CCCCC1	39	.	.	.	.
Cc1nnc(NC(=O)c2cccn(Cc3cccc([N+](=O)[O-])c3)c2=O)s1	/	/	.	/	.
Cc1oc(-c2ccc(Cl)cc2)nc1CN1C(=O)CN=C(c2ccccc2)c2ccccc21	/	/	/	/	.
CN1CCN(c2ccc([N+](=O)[O-])c(NCc3ccco3)c2)CC1	53	.	.	.	.
COc1ccccc1N1CCN(Cc2cnc(-c3ccccc3)[nH]2)CC1	57	.	.	.	.

Screening results: PubChem BioAssay, National Center for Advancing Translational Sciences (NCATS)
